In the supplement of paper PMC12636033:
± gives the standard deviation of the averaged measurements. The full ranking holds about 33,000 sequences; the median of “E-score (rank enrichment, -0.5 to 0.5)” is about -0.0068, and the highest 2% start at about 0.24. The full list was thinned out, with the highest values kept by preference.

Test system: muMax20 (Max(13-93) K31hArg/K57hArg, M65Nle)
Assay: PBM 8-mer E-score (E-score (rank enrichment, -0.5 to 0.5)); higher = stronger preferential binding
Experimental: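 Protein binding microarray (universal PBM chip covering all 10-mers in fixed probe flanks) with chemically synthesized human Max(13-93) bHLH-LZ analogs (not full-length Max) bearing noncanonical residues (hArg, Tha, Aib, Nle at 65) and aromatic Cys staples. Read-out per 8-mer (and its reverse complement): E-score (rank-based enrichment, -0.5 to 0.5) and Z-score of median probe intensity.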

Compared with CCATCAGC, AAATTCCA is higher in “PBM 8-mer E-score” value: -0.0581 ± 0.017 for the first, 0.254 ± 0.0063 for the second.

GAATTCCA and CAATTCCA are within error of each other in “PBM 8-mer E-score” value: 0.017 ± 0.13 for the first, -0.00806 ± 0.02 for the second.

First: GGGCGTAA
Second: CTATCTTC
The “PBM 8-mer E-score” value of the first is lower: -0.0137 ± 0.039 for the first, 0.137 ± 0.013 for the second.

Compared with ATATCTTC, ATATCTTA is lower in “PBM 8-mer E-score” value: 0.273 ± 0.027 for the first, 0.0954 ± 0.0085 for the second.

GAGTGCCC and CTATACCC are within error of each other in “PBM 8-mer E-score” value: -0.0978 ± 0.005 for the first, -0.0276 ± 0.12 for the second.

Compared with CAAAACAC, AAAAACAC is higher in “PBM 8-mer E-score” value: -0.0123 ± 0.11 for the first, 0.283 ± 0.042 for the second.

First: ACGAAAAC
Second: GAAAACAC
The “PBM 8-mer E-score” value of the first is higher: 0.248 ± 0.03 for the first, 0.0158 ± 0.069 for the second.

AAAAAACC and ACGAAAAA are within error of each other in “PBM 8-mer E-score” value: 0.2 ± 0.036 for the first, 0.181 ± 0.01 for the second.

Compared with ACGAAAAG, GAAGAAAA is lower in “PBM 8-mer E-score” value: 0.154 ± 0.00054 for the first, 0.119 ± 0.022 for the second.

AAAAAAAC and CAAGAAAC are within error of each other in “PBM 8-mer E-score” value: 0.236 ± 0.056 for the first, 0.177 ± 0.047 for the second.

GAAGAAAC and CAAAAAAC are within error of each other in “PBM 8-mer E-score” value: 0.241 ± 0.024 for the first, 0.21 ± 0.017 for the second.

Compared with ACACTTCT, GGACAGCC is lower in “PBM 8-mer E-score” value: -0.0487 ± 0.018 for the first, -0.155 ± 0.053 for the second.

GGCTCCCA and GCCTACGC are within error of each other in “PBM 8-mer E-score” value: -0.218 ± 0.099 for the first, -0.109 ± 0.09 for the second.

Going from AAAGAAAG to AAAGAAAA, the “PBM 8-mer E-score” value rises from 0.084 ± 0.006 to 0.263 ± 0.074.

GGAAAAAA and CAAAACCC are within error of each other in “PBM 8-mer E-score” value: 0.136 ± 0.12 for the first, 0.145 ± 0.0083 for the second.

Compared with GAAAAAAC, GAAAAAAA is higher in “PBM 8-mer E-score” value: 0.178 ± 0.042 for the first, 0.255 ± 0.013 for the second.

Going from CAAAAACC to CCAAAACC, the “PBM 8-mer E-score” value falls from 0.237 ± 0.016 to 0.122 ± 0.057.

First: CAAGAAAA
Second: CCCCCGAC
The “PBM 8-mer E-score” value of the first is higher: 0.0576 ± 0.13 for the first, -0.232 ± 0.054 for the second.

CCACAGGG and ATCCGGTA are within error of each other in “PBM 8-mer E-score” value: -0.0979 ± 0.07 for the first, -0.00311 ± 0.041 for the second.

First: ATGTCTAC
Second: AAACTGGA
The “PBM 8-mer E-score” value of the first is lower: -0.0533 ± 0.013 for the first, 0.098 ± 0.12 for the second.

First: AATTGGGC
Second: AATTGGGA
The “PBM 8-mer E-score” value of the first is lower: 0.0726 ± 0.029 for the first, 0.239 ± 0.021 for the second.

AATTGGGT and AATTTGCA are within error of each other in “PBM 8-mer E-score” value: 0.181 ± 0.051 for the first, 0.149 ± 0.052 for the second.

CGAGTAAA and CAAGTCGC are within error of each other in “PBM 8-mer E-score” value: 0.0289 ± 0.1 for the first, -0.102 ± 0.035 for the second.

ACGTGCGC and ACGTGTGG are within error of each other in “PBM 8-mer E-score” value: 0.241 ± 0.014 for the first, 0.227 ± 0.071 for the second.

Compared with ACGTGTGC, ACGTGCGG is lower in “PBM 8-mer E-score” value: 0.297 ± 0.087 for the first, 0.105 ± 0.078 for the second.

First: CCGTGCGC
Second: ACGTGTGA
The “PBM 8-mer E-score” value of the first is lower: -0.143 ± 0.07 for the first, 0.19 ± 0.11 for the second.

ACGCGTGG and ACGCGTGC are within error of each other in “PBM 8-mer E-score” value: 0.183 ± 0.12 for the first, 0.253 ± 0.042 for the second.

ACGCGTGA and GGAGAAGA are within error of each other in “PBM 8-mer E-score” value: 0.148 ± 0.14 for the first, 0.084 ± 0.0044 for the second.

Going from CTCCTTAC to CGTCTAGC, the “PBM 8-mer E-score” value falls from 0.0913 ± 0.013 to -0.0301 ± 0.083.

Compared with GAGCCTAA, CGAGTACC is lower in “PBM 8-mer E-score” value: -0.0774 ± 0.0028 for the first, -0.134 ± 0.016 for the second.

Going from AACGGCTG to ACCCACGA, the “PBM 8-mer E-score” value rises from -0.184 ± 0.1 to 0.0663 ± 0.055.

Going from ACCCACGC to AACCACGT, the “PBM 8-mer E-score” value rises from 0.109 ± 0.027 to 0.369 ± 0.057.

Compared with AACCACGC, ACCCACGT is higher in “PBM 8-mer E-score” value: -0.0767 ± 0.24 for the first, 0.341 ± 0.11 for the second.

First: AACCACGA
Second: AGTGTGCG
The “PBM 8-mer E-score” value of the first is higher: 0.141 ± 0.09 for the first, -0.149 ± 0.0092 for the second.

Going from AAGATGTG to CCCCCGCC, the “PBM 8-mer E-score” value falls from 0.128 ± 0.009 to -0.0877 ± 0.065.

Going from GCCGCCCC to GCCGCCCA, the “PBM 8-mer E-score” value falls from -0.0538 ± 0.0099 to -0.267 ± 0.094.

First: ACCCGCCC
Second: GCCCGCCC
The “PBM 8-mer E-score” value of the first is higher: 0.172 ± 0.024 for the first, 0.0169 ± 0.057 for the second.

Compared with CCCGCCCA, AACCCGCC is lower in “PBM 8-mer E-score” value: 0.317 ± 0.073 for the first, -0.0715 ± 0.029 for the second.

ACCCCGCC and CCCGCCCC are within error of each other in “PBM 8-mer E-score” value: 0.27 ± 0.04 for the first, 0.273 ± 0.057 for the second.

Compared with CCCGCCCG, CCCCGCCC is higher in “PBM 8-mer E-score” value: -0.0341 ± 0.0082 for the first, 0.322 ± 0.043 for the second.

ACCGCCCC and AAGAAAGA are within error of each other in “PBM 8-mer E-score” value: 0.0617 ± 0.15 for the first, -0.00904 ± 0.054 for the second.

AGAGTAAG and CCAAATAC are within error of each other in “PBM 8-mer E-score” value: 0.117 ± 0.059 for the first, 0.13 ± 0.031 for the second.

CCCGAATA and CTTGGAGC are within error of each other in “PBM 8-mer E-score” value: -0.0449 ± 0.17 for the first, -0.103 ± 0.13 for the second.
